Measurements taken from PubChem BioAssay (EPA / NIEHS).
Inconclusive results are not listed. Some structures have more than one record in an assay (separate samples or runs), and their calls can disagree. The source made the active and inactive calls. Rule for the calls: active = hit-call score of the fitted dose curve at least 0.9, where 1 is the maximum; inconclusive = response in the unintended direction; inactive = score below 0.9.

Columns and labels:
[1] = TOX21_p53_BLA_p3_viability: Viability Assessment in the Tox21 HCT-116 p53 Agonism Beta-lactamase Assay, Phase 3 (AID 2283593);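 note: cells exposed to compound for 16 h before reading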
Procedure, shortened: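 HCT-116 cells (4000/well) rested 5 h at 37C, then got DMSO compounds by pin tool (217-fold dilution) for 16 h at 37C, 5% CO2. After the bla read, CellTiter-Glo was added and luminescence read at 30 min, room temperature.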

[2] = target: Cellular tumor antigen p53 (Homo sapiens) (UniProt P04637); experiment: TOX21_p53_BLA_p3_ratio: Tox21 HCT-116 p53 Agonism Beta-lactamase Assay, Ratio, Phase 3 (AID 2283596)
Procedure, shortened: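 Cells were seeded at 4000/well, rested 5 h at 37C, then dosed with DMSO compound solutions (217-fold dilution) for 16 h. CCF4-AM substrate was loaded for 2 h at room temperature, and the 460/530 nm emission ratio was fitted for gain of signal versus DMSO.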

[3] = TOX21_p53_BLA_p4_viability: Viability Assessment in the Tox21 HCT-116 p53 Agonism Beta-lactamase Assay, Phase 4 (AID 2283597);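 note: hits lower the luminescence signal meaning cytotoxicity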
Procedure, shortened: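 Cytotoxicity was inferred from loss of CellTiter-Glo luminescence. HCT116 cells had been dosed with compounds after 5 h plating, incubated 16 h at 37C and 5% CO2, and exposed to the CCF4-AM substrate for 2 h.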

[4] = target: Cellular tumor antigen p53 (Homo sapiens) (UniProt P04637); experiment: TOX21_p53_BLA_p5_ratio: Tox21 HCT-116 p53 Agonism Beta-lactamase Assay, Ratio, Phase 5 (AID 2283599)
Procedure, shortened: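 HCT-116 cells carrying a p53-inducible beta-lactamase reporter were seeded at 4000 cells/well and dosed after 5 h with compound in DMSO (217-fold dilution). After 16 h at 37C, CCF4-AM substrate was added for 2 h, and the 460/530 nm emission ratio was scored as gain-of-signal versus DMSO.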

[5] = TOX21_p53_BLA_p5_viability: Viability Assessment in the Tox21 HCT-116 p53 Agonism Beta-lactamase Assay, Phase 5 (AID 2283600)
Procedure, shortened: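 Luciferase-coupled ATP quantitation of cells treated for 16 h (37C, 5% CO2) with test chemicals delivered in DMSO via a 217-fold dilution; 4000 cells/well; reagent incubated 30 min at room temperature before luminescence reading.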

[6] = Tanguay_ZF_120hpf_AXIS_legacy: (Legacy) Oregon State University Tanguay Lab 120 Hour Post-fertilization zebrafish Assay for Body Axis Malformation (AID 2283635);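 for AC50: potency for an increased fraction of larvae scored with body axis malformation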
Procedure, shortened: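 Tropical 5D wild-type zebrafish embryos, dechorionated with pronase at 4 hpf, were placed singly in wells at 6 hpf and exposed statically to test chemical (0.64% DMSO final) at 28C until 120 hpf, then scored by brightfield for body axis defects.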

[7] = Tanguay_ZF_120hpf_EYE_legacy: (Legacy) Oregon State University Tanguay Lab 120 Hour Post-fertilization zebrafish Assay for Eye Malformation (AID 2283636);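 note: binary presence or absence of eye malformation scored by brightfield in 120 hpf larvae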
Procedure, shortened: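 Static waterborne exposure of dechorionated zebrafish embryos (strain Tropical 5D), 6 to 120 hpf, sealed plates at 28C, 0.64% DMSO vehicle. Eye malformation is scored as a binary endpoint, with gain of signal analysed relative to DMSO.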

[8] = Tanguay_ZF_120hpf_MORT_legacy: (Legacy) Oregon State University Tanguay Lab 120 Hour Post-fertilization zebrafish Assay for Mortality (AID 2283633)
Procedure, shortened: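 Dechorionated Tropical 5D wild-type zebrafish embryos, one per well from 6 hpf, were statically exposed at 28C in the dark until 120 hpf (0.64% DMSO final). Mortality was scored as present/absent by brightfield microscopy, fitted positively versus DMSO.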

[9] = Tanguay_ZF_120hpf_YSE_legacy: (Legacy) Oregon State University Tanguay Lab 120 Hour Post-fertilization zebrafish Assay for Yolk Sac Edema (AID 2283634)
Procedure, shortened: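 Tropical 5D wild-type embryos, dechorionated with pronase at 4 hpf, were exposed singly from 6 hpf to 120 hpf under static, sealed, dark conditions at 28C with 0.64% DMSO final. Yolk sac edema was scored present/absent by brightfield microscopy.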

[10] = target: Cellular tumor antigen p53 (Homo sapiens) (UniProt P04637); experiment: TOX21_p53_BLA_p4_ratio: Tox21 HCT-116 p53 Agonism Beta-lactamase Assay, Ratio, Phase 4 (AID 2283601)
Procedure, shortened: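 HCT116 cells carrying an inducible beta-lactamase reporter were plated at 4000 cells/well, rested 5 h, then exposed to compounds in DMSO (217-fold dilution) for 16 h at 37C. CCF4-AM substrate was loaded 2 h at room temperature; 460/530 nm emission ratio scored gain-of-signal versus DMSO.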

Measured: AC50

Sequence of Cellular tumor antigen p53 (Homo sapiens) (P04637 whole entry, looked up): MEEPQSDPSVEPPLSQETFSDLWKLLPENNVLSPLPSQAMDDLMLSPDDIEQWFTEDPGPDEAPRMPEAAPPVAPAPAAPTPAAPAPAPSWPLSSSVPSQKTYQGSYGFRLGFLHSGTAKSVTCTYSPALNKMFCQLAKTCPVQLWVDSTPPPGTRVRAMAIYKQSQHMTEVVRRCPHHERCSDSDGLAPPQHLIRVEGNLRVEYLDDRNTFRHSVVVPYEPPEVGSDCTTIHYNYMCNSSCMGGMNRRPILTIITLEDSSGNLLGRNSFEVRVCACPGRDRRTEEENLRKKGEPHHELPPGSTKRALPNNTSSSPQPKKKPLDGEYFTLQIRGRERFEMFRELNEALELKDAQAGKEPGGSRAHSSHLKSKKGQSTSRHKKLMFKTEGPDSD

OC(CCl)CCl
not listed: [8] | [9] | [10]
inactive: all other assays above

CC1(C)C(=O)N(Cl)C(=O)N1Cl
inactive: [3] | [4] | [5] | [8] | [9] | [6]

CCCCC(CC)C(=O)OCCOCCOCCOC(=O)C(CC)CCCC (configuration not stated)
not listed: [4] | [8] | [9]
inactive: all other assays above

CCCCCCCCCCCCCCO
not listed: [4]
inactive: all other assays above

O=C(N[C@H](CO)[C@H](O)c1ccc([N+](=O)[O-])cc1)C(Cl)Cl
inactive: [1] | [2] | [3] | [4] | [5] | [10]

NC(=O)N1c2ccccc2C=Cc2ccccc21
inactive: [8] | [9] | [6] | [7]

CCn1nc(C)c2c1C(=O)NCC(c1ccc(O)cc1)=N2
inactive: [1] | [2] | [4] | [10] | [6] | [7]

c1ccc2cc3ccccc3cc2c1
inactive: all assays above

CC(C)c1nnc2ccc(-c3ocnc3-c3cc(F)ccc3F)cn12
inactive: [1] | [3] | [4] | [9] | [7]

OCCOCCOCCO
not listed: [5] | [9]
inactive: all other assays above

S=P(N1CC1)(N1CC1)N1CC1
active: [2] 48.8 µM
inactive: [1] | [2] | [3] | [4] | [5] | [10]

CC(=O)c1ccccc1
not listed: [8] | [9]
inactive: all other assays above

c1ccc2ncccc2c1
not listed: [9]
inactive: all other assays above

O=C1CN(N=Cc2ccc([N+](=O)[O-])o2)C(=O)N1
not listed: [6] | [8] | [9]
inactive: all other assays above

CCCc1ccccc1
inactive: [1] | [5] | [6] | [7]

CCc1cccc(CC)c1N
not listed: [3] | [7]
inactive: all other assays above

CCCCCCCCN(C)C
inactive: [2] | [3] | [4] | [5] | [8] | [6]

Cc1cccc(O)c1C
inactive: [1] | [2] | [4] | [5] | [10]

O=C(O)c1cccc(C[C@@H]2COc3ccc(OCc4nc5cc(F)ccc5s4)cc3[C@@H]2O)c1
active: [6] 5.78 µM
inactive: [2] | [3] | [4] | [10] | [7]

CCCCCCCCCC
not listed: [1] | [8] | [9]
inactive: all other assays above

CCCCOC(=O)c1ccccc1
inactive: [1] | [2] | [5] | [10] | [6] | [7]

OCc1c[nH]c2ccccc12
inactive: [1] | [2] | [3] | [4] | [5]
active: [10] 78.9 µM

C=CN1CCCC1=O
not listed: [8] | [9]
inactive: all other assays above

Cn1c(=O)c2[nH]cnc2n(C)c1=O
not listed: [1] | [9]
inactive: all other assays above

CCCCN1C(=O)[C@@H]([C@H](O)C2CCCCC2)NC(=O)C12CCN(Cc1ccc(Oc3ccc(C(=O)O)cc3)cc1)CC2
active: [2] 48.8 µM | [4] 63.7 µM | [10] 57.9 µM
inactive: [3] | [9] | [6]

O=S1(=O)CCCO1
not listed: [1] | [8] | [9]
inactive: all other assays above

NNC(=O)c1ccncc1
inactive: [1] | [3] | [5] | [10] | [6] | [7]

C[C@]12C=CC(=O)C=C1CC[C@H]1[C@@H]3C[C@@H](O)[C@](O)(C(=O)CO)[C@@]3(C)C[C@H](O)[C@@]12F
not listed: [5] | [8] | [9]
inactive: all other assays above

OC(Cn1cncn1)(Cn1cncn1)c1ccc(F)cc1F
not listed: [7] | [9]
inactive: all other assays above

CCCCCCCC/C=C\CCCCCCCC(=O)OC[C@@H](O)[C@H]1OC[C@H](O)[C@H]1O
not listed: [3] | [8] | [9]
inactive: all other assays above

NC(=O)NN=Cc1ccc([N+](=O)[O-])o1
not listed: [7] | [8] | [9]
inactive: all other assays above

O=C(O)c1ccc2c(c1)nc(C(=O)NC1CCN(C3CC3)CC1)n2Cc1cc(-c2ccc(Cl)s2)on1
not listed: [1] | [3] | [7]
inactive: all other assays above

c1ccc(C(O[C@@H]2CCCN(CCc3ccc4c(c3)OCO4)C2)c2ccccc2)cc1
active: [6] 34.7 µM | [7] 36.5 µM
not listed: [5] | [9]
inactive: all other assays above

CCCCCCCCCCCCCCCCOS(=O)(=O)O
active: [3] 36.5 µM
not listed: [8]
inactive: all other assays above

CCc1ccc(O)c(C(C)(C)C)c1
active: [3] 79.1 µM | [10] 53.1 µM
inactive: [1] | [2] | [5] | [9] | [7]

CCOC(N)=O
active: [2] 88.1 µM
inactive: [1] | [2] | [3] | [4] | [5] | [10] | [9] | [6] | [7]
